# From PubChem BioAssay
# MOR-DOR ag: OPRM1-OPRD1 heterodimerization agonism. P35372+P41143. cells, luminescence. activation, % at 9.3 µM. actives 0.3% (n = 340,000);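 note: 0% = vehicle-treated cells and 100% = reference agonist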
# Target sequence (P35372 whole entry, looked up): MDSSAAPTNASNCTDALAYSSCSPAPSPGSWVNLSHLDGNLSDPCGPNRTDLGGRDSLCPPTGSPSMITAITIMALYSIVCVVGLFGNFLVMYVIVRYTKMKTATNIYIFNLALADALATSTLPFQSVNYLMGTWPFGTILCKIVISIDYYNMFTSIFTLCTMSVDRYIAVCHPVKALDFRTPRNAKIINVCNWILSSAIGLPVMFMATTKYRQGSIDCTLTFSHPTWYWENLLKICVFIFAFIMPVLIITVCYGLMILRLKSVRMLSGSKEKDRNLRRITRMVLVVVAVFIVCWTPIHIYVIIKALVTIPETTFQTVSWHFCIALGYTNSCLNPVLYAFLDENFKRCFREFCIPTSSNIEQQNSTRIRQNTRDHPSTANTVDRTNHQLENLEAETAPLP
# Target sequence (P41143 whole entry, looked up): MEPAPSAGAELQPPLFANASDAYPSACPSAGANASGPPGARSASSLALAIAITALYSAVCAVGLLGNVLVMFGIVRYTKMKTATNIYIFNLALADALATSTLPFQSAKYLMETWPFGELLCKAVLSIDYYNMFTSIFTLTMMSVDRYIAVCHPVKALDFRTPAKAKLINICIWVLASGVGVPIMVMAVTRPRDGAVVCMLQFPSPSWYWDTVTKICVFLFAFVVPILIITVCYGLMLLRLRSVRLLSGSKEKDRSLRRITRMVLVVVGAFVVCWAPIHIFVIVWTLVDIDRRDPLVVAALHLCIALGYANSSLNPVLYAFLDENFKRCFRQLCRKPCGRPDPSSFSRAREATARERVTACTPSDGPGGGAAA
# MOR-DOR inv ag: mu-delta opioid heterodimer inverse agonism; cell-based MOR-DOR heterodimer luminescence; inhibition, % at 9.3 µM; actives 0.21% (n = 340,000); AID 504357; P35372+P41143; in the data active = inhibition above about 22%, passing the limit was not always enough;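 note: 0% = cells with DMSO and 100% = wells without cells with DMSO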
# HTR5A inv ctr: counter-screen for OPRM1-OPRD1 inverse agonists: human HTR5A inverse agonism; P47898; HTR5A cell line, luminescence; inhibition, % at 9.3 µM; actives 0.083% (n = 340,000); in the data active = inhibition mostly above about 23%, no sharp cut-off; inactive = mostly below about 18%;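 note: 0% = cells with DMSO and 100% = no-cell wells with DMSO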
# HTR5A ag ctr: counter-screen for OPRM1-OPRD1 agonists: human HTR5A agonism; HTR5A agonist assay, luminescence, cell-based; AID 504692; activation, % at 9.3 µM; P47898; actives 0.61% (n = 340,000); in the data active = activation mostly above about 9.5%, no sharp cut-off; inactive = mostly below about 7.6%;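 note: 0% = cells with vehicle only and 100% = reference agonist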
# MOR-DOR ag conf: OPRM1-OPRD1 heterodimer agonism, confirmation; cells, MOR-DOR heterodimerization, luminescence complementation; AID 504904; activation, % at 9.3 µM; shares compounds with MOR-DOR ag; actives 45% (n = 830);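 note: 0% = vehicle-treated cells and 100% = reference agonist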
# HTR5A ag counter: counter-screen for OPRM1-OPRD1 agonists: human HTR5A agonism | shares compounds with MOR-DOR ag | HTR5A agonist counterscreen, cell luminescence | activation, % at 9.3 µM | actives 8% (n = 830) | AID 504905; in the data active = activation above about 17%;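 note: 0% = vehicle-treated cells and 100% = reference agonist response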
# Numbers without * were called inactive; i = inactive. In the library only some 1.1% were active in any assay of this set; here they are far more common. Cut-off read from the data, not from the text of the source, unless noted: active = activation above about 18%; inactive = the rest.
SMILES,MOR-DOR ag,MOR-DOR inv ag,HTR5A inv ctr,HTR5A ag ctr,others
CC12CC[C@H]3[C@@H](CCC4(O)C[C@H](O)CCC34/C=N/NC(=O)c3ccccc3O)C1(O)CCC2C1=CC(=O)OC1 (stereo partly drawn),35*,-184,-30,9,MOR-DOR ag conf=9;HTR5A ag counter=0
CC(=O)OC1CC(OC2C(O)CC(OC3C(O)CC(OC4CCC5(C)C(CCC6C5CCC5(C)C(C7=CC(=O)OC7)CCC65O)C4)OC3C)OC2C)OC(C)C1OC1OC(CO)C(O)C(O)C1O (stereo not drawn),68*,-349,-146,37*,
CC(=O)NCCc1c[nH]c2ccccc12,0,-1,9,0,
N#Cc1ccc(NC(=O)CCNC(=O)c2ccco2)cc1Cl,0,-2,17,8,
ClCCN1CCSCC1,-3,14,-3,1,
C#CC1(O)C=CC2C3CCC4=CC(=O)CCC4C3CCC21CC (stereo not drawn),1,-3,10,-3,
CC(C)c1ccc(-n2c(O)c(C=NCCN3CCNCC3)c(=O)[nH]c2=S)cc1,1,-4,-39,10*,
C#C[C@]1(O)CCC2C3C(CC[C@@]21C)[C@@]1(C)CC[C@@H](O)CC1=C[C@H]3O (stereo partly drawn),-1,3,-2,1,
C#CC1(O)CCC2C3CCC4=CC(=O)CCC4=C3C=CC21C (stereo not drawn),0,2,-43,11*,
O=c1c2ccccc2nc(/C=C/c2ccc(O)cc2)n1-c1ccc(O)cc1,3,-12,11,-3,
CN(C)c1ccc(C(=O)N/N=C/C23CC[C@@H](O)CC2(O)CC[C@@H]2[C@@H]3CCC3(C)C(C4=CC(=O)OC4)CCC23O)cc1 (stereo partly drawn),59*,-301,6,35*,
Cc1ccc(-n2c(O)c(C=NCCN3CCNCC3)c(=O)[nH]c2=S)cc1,-1,5,2,-1,
COc1cccc(-n2c(CN3CCN(C)CC3)nc3ccc([N+](=O)[O-])cc3c2=O)c1,-1,3,-8,3,
Cc1cc(N2CCN(C)CC2)nc2ccccc12,0,1,-34,9.1*,
N#Cc1cc2c(nc1SCC(=O)Nc1cc(Cl)ccc1Cl)C1CCN2CC1,-1,3,-1,0,
COc1ccc(-n2c(/C=C/c3ccc(O)cc3)nc3ccccc3c2=O)cc1,1,-5,-38,10.0*,
O=c1c2ccccc2nc(/C=C/c2ccc(O)cc2)n1-c1cccc(O)c1,-2,12,-25,9.8*,
c1coc(CNCCc2c[nH]c3ccccc23)c1,-2,9,-50,13*,
CCOC(=O)CNC(=O)CNC(=O)C(Cc1ccc(N(CCCl)CCCl)cc1)NC(C)=O (stereo not drawn),-3,15,-12,-1,
CC(=O)C1CCC2(O)C3CCC4=CC(=O)CCC4(C)C3CCC12C (stereo not drawn),-4,19,9,-2,
C=CCn1c(O)c(C(CC)=NC2CC2)c(=O)[nH]c1=O,-4,20,3,-1,
CC12CC[C@H]3[C@@H](CCC4(O)C[C@H](O)CCC34/C=N/NC(=O)c3ccccc3F)C1(O)CCC2C1=CC(=O)OC1 (stereo partly drawn),13,-64,9,11,
CCOc1cccc(CNCCc2c(C)[nH]c3ccc(OC(F)(F)F)cc23)c1O,20*,-111,-63,16*,
COc1ccc2c(c1O)[C@]13CCN(C)[C@H](C2)[C@@H]1CCC(=O)C3,96*,i,-16,5,MOR-DOR ag conf=23*;HTR5A ag counter=-1
CCN(CC)C(=O)c1ccc(NC(=O)CN2CCc3cc(OC)c(OC)cc3C2)cc1,2,-11,3,-1,
SMILES,MOR-DOR ag,MOR-DOR inv ag,HTR5A inv ctr,HTR5A ag ctr,others
C=CP(=O)(O)c1ccccc1,-2,10,8,2,
Cc1cc(C)cc(N2C(=O)NC(=O)/C(=C\c3cccn3-c3ccccc3)C2=O)c1,1,-7,-23,12,
S=c1[nH]c2ccccc2[nH]1,-3,16,-29,10*,
NCCc1c[nH]c2ccccc12,2,-11,-7,50*,
CN(C)C(CNC(=O)Cc1ccc(Br)cc1)c1ccccc1 (stereo not drawn),141*,i,2,-1,MOR-DOR ag conf=214*;HTR5A ag counter=-5
CN1CCN(/N=C/c2c(O)n(CCC3=CCCCC3)c(=S)[nH]c2=O)CC1,1,-4,24,-4,
N#Cc1cc2c(nc1SCC(=O)Nc1ccc(Cl)cc1)C1CCN2CC1,1,-4,-2,12*,
CCN1/C(=C\C=C\C2=[N+](CC)c3ccccc3C2(C)C)C(C)(C)c2ccccc21,8,-53,38*,-11,
O=C(CN1CCOCC1)c1ccc(Br)cc1,-5,24,19,-6,
CC(Cc1ccccc1)NC(=O)Cc1ccc(N(C)C)cc1 (stereo not drawn),-1,6,27,1,
Cc1cc(C)cc(N2C(=O)NC(=O)/C(=C\c3cccn3-c3ccc(Cl)cc3)C2=O)c1,1,-7,-51,14*,
COc1ccc(Br)cc1CN1CCN(C(=O)Cc2ccccc2)CC1,2,-9,-2,1,
Cc1ccc(C)c(OCC(=O)N2CCN(Cc3ccc4c(c3)OCO4)CC2)c1,0,-1,23,-2,
CCN(CC)C(=O)c1ccc(NC(=O)c2ccc3c(c2)NC(=O)CS3)cc1,0,2,2,0,
Cc1ccc2[nH]c(C)c(CCNCc3ccco3)c2c1,0,-2,5,-1,
Cc1ccc(C(=O)Nc2ccc(Cl)cc2C(=O)c2ccccc2)cc1,7,-43,-39,11*,
Cc1cccc(CCNCc2cc3ccc(C)cc3[nH]c2=O)c1,-1,5,-43,12*,
COc1ccc(C(=O)N/N=C/C23CC[C@@H](O)CC2(O)CC[C@@H]2[C@@H]3CCC3(C)C(C4=CC(=O)OC4)CCC23O)cc1 (stereo partly drawn),34*,-169,19,30*,
C[C@@H]1O[C@@H](O[C@H]2C[C@@H](O)[C@]3(CO)[C@H]4[C@H](O)C[C@]5(C)[C@@H](C6COC(=O)C6)CC[C@]5(O)[C@@H]4CC[C@]3(O)C2)[C@H](O)[C@H](O)[C@H]1O (stereo partly drawn),73*,-404,-81,27,
C[C@@H]1O[C@@H](O[C@@H]2C=C3CC[C@@H]4C(CC[C@]5(C)[C@@H](c6ccc(=O)oc6)CC[C@]45O)[C@@]3(C)CC2)[C@H](O)[C@H](O)[C@H]1O (stereo partly drawn),68*,-393,-65,22*,
CN(C)C1(CNC(=O)Nc2ccc(Cl)c(Cl)c2)CCCCC1,67*,-358,-19,7,MOR-DOR ag conf=-1;HTR5A ag counter=-4
c1ccc(C2(N3CCCCC3)CCCCC2)cc1,374*,i,18,-8,MOR-DOR ag conf=346*;HTR5A ag counter=-2
